# Bioassay records as filed in PubChem BioAssay.
# Beta cell apopt: blocks beta cell apoptosis. INS-1E cytokine-induced death, ATP luminescence, 48 h; percent of positive-control rescue, neutral wells zero. protection from apoptosis, % (concentration not given with the values). 300,000 compounds, 0.8% hits. AID 435005;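 active = Every replicate reaches about 75%, or at least half do and their mean reaches it too, limit read from the data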;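 also: 0% = cytokine-treated negative control wells and 100% = positive control rescue; higher means more ATP so stronger rescue from cytokine killing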
# Mdm2 MdmX PPI: disrupts the human Mdm2-MdmX interaction; SaOS-2 split-luciferase Mdm2/MdmX complementation, luminescence; AID 485346; O15151+Q00987; 330,000 compounds, 3% hits; inhibition, % at 8 µM;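 active = inhibition of at least 50% at 8 µM in the primary screen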
# MPTP block: inhibitors of mitochondrial permeability transition pore. isolated mouse mitochondria, Ca2+ swelling absorbance, 30 min. inhibition, % at 10 µM. 360,000 compounds, 1.4% hits;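 active = inhibition of 50% or more, scaled per plate between neutral and stimulator controls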;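 also: 0% = DMSO wells given calcium and 100% = 1 mM EGTA wells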
# CSC inhib: cancer stem cell inhibition; cancer stem cell-like cells viability, luminescence; inhibition, % at 7.5 µM; 300,000 compounds, 1.1% hits; AID 2717; in the data active = inhibition above about 75%; tested in HMLE shEcad cells
# Calb FLC: C. albicans growth modulation with fluconazole; C. albicans CaCi-2 (fluconazole-resistant clinical isolate) + fluconazole, Alamar Blue growth, 48 h; growth inhibition, % (test concentration not listed); 300,000 compounds, 0.57% hits; AID 1979;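 active = growth inhibition above about 58% in most replicates, limit read from the data, passing the limit was not always enough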;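 also: all wells also contain fluconazole at 8 µg/ml as a sub-toxic cotreatment; 0% = median of DMSO wells and 100% = median of geldanamycin control wells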
# MPTP counter: mitochondrial membrane potential, counter-screen; shares compounds with MPTP block; isolated mitochondria, Rhodamine 123 fluorescence; inhibition, % at 10 µM; 5,000 compounds, 78% hits; in the data active = inhibition above about 22%;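 also: 0% = DMSO vehicle and 100% = positive control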
# MPTP swell DR: MPTP inhibition, dose response swelling confirmation. shares compounds with MPTP block. isolated mitochondria swelling, absorbance. IC50, µM. 780 compounds, 58% hits; in the data active = IC50 below about 20 µM
# MPTP cs DR: counter-screen for mitochondrial permeability transition pore inhibitors, dose response; shares compounds with MPTP block; isolated mitochondria counterscreen, fluorescence read-out; IC50, µM; 780 compounds, 49% hits; in the data active = IC50 below about 80 µM
# Starred values were filed as active, the others as inactive; i = inactive; ? = inconclusive; · = not tested or not shown. A selection: hits, their analogues and other compounds. The true share with any hit is near 4.8%.
SMILES,Beta cell apopt,Mdm2 MdmX PPI,MPTP block,CSC inhib,Calb FLC,MPTP counter,others
FC(F)(F)c1cccc(NC(=S)NC(c2ccccc2)c2ccccc2)c1,44.0,·,70.3*,35.7,-34.0,83.4*,
Cc1cnc(-c2nc3ccccc3n2C(C)C(=O)Nc2c(C)cccc2C)cn1 (stereo not given),·,·,2.1,·,·,·,
Cc1nc(NC(=O)CSc2nncs2)c(Cl)cc1Cl,-3.2,24.0,8.9,-12.2,-1.3,·,
COc1ccccc1Nc1nc(-c2c(C)nc3ncccn23)cs1,·,·,70.7*,·,25.3,50.5*,
CCOc1cc(CNCCO)cc(Br)c1OCc1cccs1,9.2,27.0,93.0*,2.0,-18.2,9.1,MPTP swell DR=4.06*;MPTP cs DR=22.7*
CN(C)Cc1c(C(=O)N/N=C/c2cccc(OCc3c(F)cccc3Cl)c2)nnn1-c1nonc1N,-1.4,32.0,60.9*,21.9,-10.0,-3.3,MPTP swell DR=6.32*;MPTP cs DR=<2.5*
CCOC(=O)c1c(/N=C/c2cc(C)ccc2O)sc2c1CCN(C)C2,-0.6,-13.3,85.1*,-5.1,-1.4,-17.0,MPTP swell DR=>100;MPTP cs DR=76*
Cc1noc(C)c1NC(=O)Nc1ccc2c(c1)C(=O)N([C@H](C)CO)C[C@H](C)[C@@H](CN(C)C(=O)Nc1ccc3c(c1)OCO3)O2,-1.2,13.6,-0.5,·,·,·,
Cc1ccc(C(=O)OCC(=O)c2cc(C)n(CC3CCCO3)c2C)cc1 (stereo not given),-4.9,9.8,0.1,-2.6,-0.8,·,
O=C(O)c1ccccc1C(=O)NNc1ccc(F)cc1F,1.7,10.8,0.3,10.9,-42.6,·,
CC1(C(=O)NS(=O)(=O)c2ccc(Cl)s2)CCN1C(=O)c1ccccc1CCc1ccccc1 (stereo not given),·,·,2.4,·,·,·,
CN(C(=O)CSc1nnc(-c2ccc(F)cc2)n1C)C1CCS(=O)(=O)C1 (stereo not given),-6.8,-16.3,-0.5,-10.3,·,·,
O=C(C[C@@H]1C/C=C\CC[C@@H](Cc2ccc(F)cc2)C(=O)OC[C@@H]2CCCN2C1=O)N[C@H](CO)Cc1ccccc1,·,22.8,3.6,·,·,·,
CCCCCc1ccc(S(=O)(=O)NCCc2ccncc2)cc1,7.5,2.2,63.3*,7.3,1.3,82.8*,
CCCc1nc2ccc(Cl)cn2c1Cc1ccc(C)cc1,·,·,1.2,·,·,·,
O=C(CN1C(=O)C2CCCCC2C1=O)OCC(=O)c1ccc(Cl)s1 (stereo not given),-8.7,-13.2,0.3,-8.5,3.6,·,
COc1cccc2c(=O)cc(C)n(CC(=O)Nc3ccc(Br)cc3)c12,5.4,43.4,69.9*,3.6,2.1,33.5*,
CCCCC1C(=O)N(c2ccccc2)N(c2ccccc2)C1=O,-6.5,14.8,1.7,-0.8,·,·,
O=C(Nc1ccc(Br)cc1)c1cc([N+](=O)[O-])cc([N+](=O)[O-])c1,34.6,26.7,101.8*,28.2,-4.8,85.7*,
COc1ccc(N2CCN(S(=O)(=O)c3ccc4c(c3)CCCC4)CC2)c([N+](=O)[O-])c1,48.0,17.3,79.3*,13.0,-6.6,78.6*,
CCOC(=O)N1CCc2c(sc3nc(SC(C)C)n(N)c(=O)c23)C1,16.9,19.8,62.0*,22.7,3.7,25.3*,
CCC1CCCCN1CCCNC(=O)Cn1ncc2c([nH]c3ccc(C)cc32)c1=O (stereo not given),-5.3,26.6,-1.1,-8.9,13.3,·,
Cc1ccc(NC(=O)N2CCCCC2)cc1[N+](=O)[O-],2.7,7.8,2.6,-4.4,-5.8,·,
N=C(N)SCc1cn(-c2ccccc2)nc1-c1ccc(Br)cc1,·,·,76.4*,·,-21.6,-10.0,
Cc1cc(C)nc(N/N=C/c2cc3c(cc2[N+](=O)[O-])OCO3)n1,-2.7,7.2,1.6,0.3,?,·,
SMILES,Beta cell apopt,Mdm2 MdmX PPI,MPTP block,CSC inhib,Calb FLC,MPTP counter,others
CCN(CC)C(=O)c1sc(NC(=O)c2cccnc2)c(C(=O)OC)c1C,-4.7,12.2,0.6,-7.6,-2.6,·,
Cc1cc(C(=O)COc2ccccc2C(N)=O)c(C)n1CC1CCCO1 (stereo not given),·,-9.5,92.9*,·,19.0,79.9*,
CC(=O)Oc1cccc(C(=O)Nc2ccccc2C(=O)N2CCCC2)c1,-2.7,18.9,0.3,-16.4,4.2,·,
C=C(C)CSc1cc(C)c(C#N)c2nc3ccccc3n12,0.0,6.7,53.9*,·,35.3,56.4*,
Cc1oc(-c2cc(Cl)cc(Cl)c2)cc1C(=O)NCCc1ccccc1,-4.9,-2.5,92.7*,49.4,5.9,78.5*,
NNC(=O)c1cc2c(N3CCC(Cc4ccccc4)CC3)ncnc2s1,7.2,17.7,89.2*,17.5,-5.4,59.4*,
